# Results from PubChem BioAssay (NCI).
# Compounds without any hit were thinned out: in the full panel of roughly 83,000, 20% have a hit.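 Treatment: one concentration, 48 hours, 96-well format. Scoring: percent growth, with anything below 10 considered active.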 Values without a mark were called inactive. Active and inactive are the calls of the source.
# System: MOLT-4 leukemia
# Assay: NCI-60 one-dose screen, 48 h (100 = growth as untreated, 0 = no growth, -100 = all killed)
# Conditions: 10 µM unless noted
# Experimental: Growth inhibition of the MOLT-4 human tumor cell line is measured as a screen for anti-cancer activity. Cells are grown in 96 well plates and exposed to the test compound for 48 hours. Compounds are tested at a single concentration, which is 10^-5 M for most compounds. The reported endpoint is percent growth (GI% or GIPRCNT), where numbers from 0 - 100% represent growth inhibition, and numbers from -100% - 0 represent cell death. For example, a value of 40 represents 60% growth inhibition. A value of 0 means no net growth occurred over the course of the experiment. A value of -40 indicates 40% of cells at the beginning of the experiment died by the end of the experiment. A value of -100 means all cells are dead at the end of the experiment.
# NCI-60 Human Tumor Cell Lines Screen was performed using the standard one-dose NCI protocol, which is described in more detail at https://dtp.cancer.gov/discovery_development/nci-60/default.htm.
# Compounds with GIPRCNT values below 10 were considered active. Activity score was based on GIPRCNT using the following formula: […]
# Score is 0 for GIPRCNT values of 100 or above, 50 for GIPRCNT values of 0, and 100 for GIPRCNT values of -100.
row,SMILES,growth
1,Cc1cc(C(NC(=O)CCCCCNc2cccc3c2C(=O)N(C2CCC(=O)NC2=O)C3=O)c2ccc3c(c2)OC(F)(F)O3)c(O)c2ncccc12 (stereo not given),42.5%
2,NS(=O)(=O)c1ccc(Nc2nc(N/N=C/c3ccccn3)nc(Nc3ccccc3)n2)cc1,3.13% (active)
3,CC(=O)c1ccc(Nc2nc(SCC(C)C)nc(-c3ccccc3)c2C#N)cc1,102%
4,CCN(CC)c1ccc(NC2=C(Cl)C(=O)c3nc(C)ccc3C2=O)cc1,0.296% (active)
5,N/C(=N\C(N)=N\c1nc2ccccc2s1)c1ccncc1Cl,23.9%
6,Cc1ccc2c(c1)C13C(=C2Br)CCCN1C(=O)c1ccccc13 (stereo not given),79.8%
7,O=C(CN1CCN(c2cc(=O)n(-c3ccccc3)c3ccccc23)CC1)Nc1nc(-c2ccccc2)cs1,17.8%
8,Cn1ccnc1C(=O)/C=C/c1ccc(CNC(=O)c2ccc(S(F)(F)(F)(F)F)cc2)cc1,0.864% (active)
9,NC(N)=Nc1ccc(Oc2cccc(NC(N)=Nc3ccc(Br)cc3)c2)cn1,65%
10,COc1ccc(C2CC(c3ccc(Nc4nc(NCCO)nc(N5CCOCC5)n4)cc3)=Nc3c(N)nc(N)nc3N2)cc1 (stereo not given),102%
11,Cc1cc(S(=O)(=O)N(C)C)cc(NCC(=O)NC(=O)NCC(C)C)c1C,96.1%
12,COc1cc(OC)c(S(N)(=O)=O)cc1C(=O)/C=C/c1ccc(Cl)cc1,3.62% (active)
13,CS(=O)(=O)Nc1cc(-c2ccc3ncc(C#N)c(NCc4ccccc4F)c3c2)cnc1Cl,-15.8% (active)
14,O=c1[nH]c(Sc2sc3ccc(Cl)cc3c2CBr)nc(=S)[nH]1,17.5%
15,C=C(C=O)[C@@H]1CC[C@]2(C)[C@H](CC=C3[C@H]4[C@@H](C)[C@H](C)CC[C@]4(C(=O)OC)CC[C@]32C)[C@@]1(C)CCC#N,1.4% (active)
16,Cc1cccc(/C=C/C(=O)Nc2ncc(Cc3cccc(C)c3)s2)c1,22%
17,COc1cc(OC)cc(C(=O)Nc2cccc(C#Cc3cccc4[nH]nc(N)c34)c2)c1,20.5%
18,Cn1cc(CNc2nc3ccc(OC/C(=C/F)CN)cc3o2)ccc1=O,104%
19,O=C(CSc1nnc(-c2ccc3nc(-c4ccccc4)[nH]c3c2)o1)Nc1ccc(C(=O)/C=C/c2ccccc2)cc1,93.2%
20,NC(N)=Nc1ccc(Nc2cccc(Nc3ccc(Cl)c(C(F)(F)F)c3)c2)cn1,12.8%

row,SMILES,growth
1,COc1ccccc1NCc1cccn1Cc1ccc(F)cc1,94%
2,O=C(Nc1ccc(F)c(F)c1)c1cc(-c2ccc(F)cc2F)ccc1O,2.67% (active)
3,O=[N+]([O-])c1cc(/C=N/Nc2nc(N/N=C/c3ccc(Cl)c([N+](=O)[O-])c3)nc(N3CCCCC3)n2)ccc1Cl,42.3%
4,CCCCCc1ccc(S(=O)(=O)Nc2cccc(-c3csc(NC(=O)CN4CCN(C)CC4)n3)c2)cc1,20.8%
5,Nc1nc(Nc2ccccc2SSc2ccccc2Nc2nc(N)nc(-c3cccc(Br)c3)n2)nc(-c2cccc(Br)c2)n1,52%
6,Cc1nc2ncc(-c3ccc4ncnc(NCc5ccccc5)c4c3)cc2[nH]1,45.2%
7,C[C@@H]1C[C@H]2C(=O)O[C@@H](C)C(NC(=O)[C@H](Cc3cc(F)cc(F)c3)NC(=O)Nc3ccc(Cl)cc3F)C(=O)N3CCC[C@H]3C(=O)N3CCCC[C@H]3C(=O)N[C@@H](CO)C(=O)N2C1 (stereo not given in full),36.5%
8,COc1ccc2c(c1)Oc1nc(N)c(C#N)c(N)c1C2Sc1ccc(C)cc1 (stereo not given),-12.9% (active)
9,NC(=O)c1c(NC(=O)c2ccccc2C(F)(F)F)sc2c1CCC(=O)C2,19.9%
10,O=S(=O)(NC1c2ccccc2C[C@H]1O)c1ccc(Cl)cc1Cl (stereo not given in full),105%
11,CNC(=O)c1c(NC(=O)c2ccccc2C(F)(F)F)sc2c1CCC(=O)C2,18.3%
12,N#Cc1cccc(CN2CCc3ncn(Cc4ccc(Cl)cc4)c(=O)c3C2)c1,43.3%
13,NS(=O)(=O)c1ccc(Nc2cc(-c3ccccc3)nc(SCC(=O)c3ccccc3)n2)cc1,105%
14,COc1cc(OC)c(/C=C/S(=O)(=O)Cc2ccc(OC)c(NC(=O)CCC(=O)NO)c2)c(OC)c1,17.2%
15,O=S(=O)(NCCNc1nccc(-n2cnc3ccccc32)n1)c1ccc(Cl)cc1,103%
16,NS(=O)(=O)c1ccc(-n2cc(CN3CCNCC3)nn2)cc1,103%
17,COc1ccccc1-n1cc(C#N)c(N)c1C(=O)c1ccc(C)cc1,83.1%
18,N#Cc1c(Nc2ccccc2)nn2c(-c3ccc([N+](=O)[O-])cc3)ccnc12,105%
19,C=C(C=O)[C@@H]1CC[C@]2(COC(C)=O)CC[C@]3(C)C(CC[C@@H]4[C@@]5(C)CC[C@H](OC(C)=O)C(C)(C)[C@@H]5CC[C@]43C)[C@@H]12 (stereo not given in full),-18.1% (active)
20,COc1ccc(OC)c(-c2nc(SCC(=O)c3ccc(Br)cc3)nc(Nc3ccc(S(N)(=O)=O)cc3)c2C#N)c1,28.5%
